Assay outcomes deposited in PubChem BioAssay by several laboratories.
HIF-2a inh – inhibitors of HIF-2a | inhibition, % at 18.8 µM | 786-0 RCC cells HIF-2a reporter, luciferase luminescence, overnight | 0.72% of 360,000 active;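 active = inhibition of the luminescence signal of 40% or more relative to plate controls, in a single-dose primary screen at 18.75 µM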
C8 TRAIL sens – caspase-8 TRAIL sensitization; NB7+C8 cells + TRAIL, ATPlite viability luminescence; inhibition (viability loss, TRAIL sensitization), % at 10 µM; 1% of 360,000 active;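 active = compounds causing at least 50% loss of cell viability in the single-dose screen, relative to plate controls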
HSP90 refold inh – inhibitors of HSP90 luciferase refolding in rabbit reticulocyte lysate; inhibition, % at 5.6 µM; luciferase refolding luminescence, 3 h; 0.91% of 290,000 active;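 active = inhibition above the screen-wide mean plus 3 SD, computed separately per campaign, cut at about 16% in these data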;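 note: inhibitors lower the luminescence because luciferase stays unfolded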
TROY NFkB inh – TROY signaling inhibition; Q293 LMP1-TROYcd NF-kB luciferase reporter, 4 h; inhibition, % at 10 µM; 0.98% of 360,000 active;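 active = compounds whose plate-normalised and pattern-corrected inhibition of the luciferase reporter signal at the single screening dose is 50% or more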
TWEAK-Fn14 inh – blocks TWEAK-Fn14 interaction in a reporter cell assay. inhibition, % at 10 µM. 2% of 360,000 active. TWEAK-stimulated Fn14 reporter cells, luciferase luminescence, 8 h; in the data active = inhibition above about 50%
aSyn UTR inh – 5' untranslated region of α-synuclein, MLPCN primary screen | alpha-synuclein 5'UTR reporter, inhibitor activity | inhibition, % (tested at 7.5 µM) | 0.82% of 300,000 active | AID 1813; in the data active = inhibition above about 60%;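 note: H4 neuroglioblastoma cells stably carrying SNCA 5'UTR luciferase fusion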
A number is an active result; - = inactive; . = no result given. Sampled rows, rich in hits. Any-hit rate of the full collection: about 3.9%.

SMILES | HIF-2a inh | C8 TRAIL sens | HSP90 refold inh | TROY NFkB inh | TWEAK-Fn14 inh | aSyn UTR inh
CC(C)(C)c1ccc(-c2nc(N)nc(N)n2)cc1 | - | - | - | - | - | -
COc1ccc(-c2nc(SCC(=O)Nc3cccc(S(N)(=O)=O)c3)n[nH]2)cc1 | - | 61.6 | . | - | - | .
Cc1ccc(C(=O)CSc2nnc3c4ccccc4nc(Cc4ccccc4)n23)cc1 | - | - | - | 65 | - | -
Cc1ccnc(NC(=O)c2ccc(OCC3CCCO3)cc2)c1 (configuration not stated) | - | 91 | . | 57 | 83 | -
Clc1ccccc1-c1nc(N/N=C/c2cccnc2)c2ccccc2n1 | - | - | - | - | - | -
O=C(CCl)N1c2ccccc2Oc2ccc3ccccc3c21 | - | - | . | 73.5 | 69.1 | .
O=C1C=C(OCCF)CC(c2ccccc2C(F)(F)F)O1 (configuration not stated) | - | - | . | . | . | .
O=C(Nc1nc(-c2ccccc2)c(C(=O)c2ccccc2)s1)c1ccc(S(=O)(=O)N2CCCC2)cc1 | - | - | - | - | 72.2 | -
COC(=O)c1c(NC(C)=O)sc2c1CCCCC2 | - | - | - | - | - | -
CC(C)OC(=O)C(C(=O)C(F)(F)F)c1cc(NS(=O)(=O)c2ccc3ccccc3c2)c2ccccc2c1O (configuration not stated) | - | - | - | 68 | 62 | -
CCC(=O)Nc1nonc1-c1nc2ccccc2n1Cc1ccccc1 | - | - | - | - | - | -
CCC(=O)OCOc1ccc(/C=C2/CCC(CN(C)C)C2=O)cc1 (configuration not stated) | 93 | 72 | . | - | - | .
COC(=O)[C@@]1(Cc2ccc(F)cc2)[C@H]2c3cc(C(=O)N4CCCC4)n(CC4CC4)c3C[C@H]2CN1C(=O)c1ccccc1 | - | - | . | - | - | .
O=C(CN1C(=O)c2ccccc2C1=O)Nc1ccc(-c2nc3ccccc3o2)cc1 | - | - | - | . | 72.1 | -
CCOC(=O)CSC1=C(C#N)C(c2ccc(C)o2)CC(=O)N1 (configuration not stated) | - | - | - | - | - | 78
O=C(Nc1ccc(-c2cn3ccsc3n2)cc1)C1CCCC1 | - | 78.9 | - | - | - | -
Cc1ccc(NC(=O)c2ccccc2NS(=O)(=O)c2ccc(Cl)s2)cc1 | - | - | - | - | 57.9 | -
Cc1cc(C(=O)COc2ccccc2C(N)=O)c(C)n1CC1CCCO1 (configuration not stated) | - | - | - | - | - | -
CCCOc1ccc(/C=C/c2[nH]c(=O)[nH]c(=O)c2[N+](=O)[O-])cc1OCC | - | - | - | - | - | -
O=C1CN(CC(=O)N2CCOCC2)c2ccccc2O1 | . | . | - | . | . | -
CC(C)(C)c1ccc(Cn2nnc3c(=O)[nH]c(C4CCCN(C(=O)Cc5cccs5)C4)nc32)cc1 (configuration not stated) | - | - | - | - | - | -
O=[N+]([O-])c1ccc2nc(C3CCCCC3)[nH]c2c1 | - | - | - | - | - | -
COc1ccc(-c2csc(NC(=O)c3ccccc3NS(=O)(=O)c3ccc(F)c(F)c3)n2)cc1 | - | - | - | 68.7 | 74.5 | 73.6
C#Cc1ccc(NC(=O)C2(C)CCN2C(=O)C2(c3ccccc3)CCCC2)cc1 (configuration not stated) | - | 85.8 | . | - | - | .
COC(=O)C1=C(C)N(Cc2ccccc2)C(=NCC(C)C)N[C@H]1c1cccc(C(F)(F)F)c1 | - | 56.2 | . | - | - | .
SMILES | HIF-2a inh | C8 TRAIL sens | HSP90 refold inh | TROY NFkB inh | TWEAK-Fn14 inh | aSyn UTR inh
CCN1CCN(c2ccc(S(=O)(=O)N3CCCCC3)cc2NC(=O)c2ccc([N+](=O)[O-])o2)CC1 | - | 55.4 | . | - | - | -
Cc1ccc(Oc2ncnc(N)c2[N+](=O)[O-])cc1 | - | - | - | - | - | -
O=C(O)CCCN1C(=O)/C(=C\c2ccco2)SC1=S | 55.3 | - | - | - | - | -
CN(C)c1ccc(C(=O)/C=C/c2ccco2)cc1 | - | 54.4 | - | - | - | -
CC(C)Cc1cc(C(=O)Nc2sc3c(c2C#N)CCC3)no1 | - | - | - | - | - | -
CC1CCN(Cc2c(C(=O)N/N=C/c3ccccc3O)nnn2-c2nonc2N)CC1 | - | - | - | - | - | 65
COc1cc(/C=N/NC(=O)c2cc(-c3cccc(OC(C)C)c3)nc3ccccc23)ccc1O | - | 53.0 | . | - | - | -
CCN(c1ccccc1)S(=O)(=O)c1cc(C(=O)Nc2cccc(Cl)c2)ccc1F | - | - | - | - | 67.5 | -
C=CCNC(=O)c1ccc(NC(=O)C2=CSCCO2)cc1 | - | - | 16.7 | - | - | -
CC(CCN1CCOCC1)c1ccccc1 (configuration not stated) | - | - | - | - | 60 | -
Cc1sc2ncnc(N3CCC(C(=O)N(C)CC(=O)Nc4ccc(Cl)c(C(F)(F)F)c4)CC3)c2c1C | - | - | . | 58.0 | 51.0 | -
CC(=O)Nc1ccc(OCC(O)Cn2c3ccccc3c3ccccc32)cc1 (configuration not stated) | - | - | - | - | - | -
CN(C)c1ccc(/C=N/NC(=O)c2ccco2)cc1 | - | 66 | - | - | - | -
Cc1cc(C2=CC(=O)C[C@H](c3ccc(F)cc3)C2)ccc1F | - | - | . | - | - | .
S=C(Nc1ccc(N2CCOCC2)cc1)Nc1ccc2snnc2c1 | - | - | - | 76 | 73 | -
CCCNC(=O)N1C[C@H](O)COC[C@H]2O[C@@H](CC(=O)N[C@@H]3CCN(Cc4ccccc4)C3)CC[C@@H]21 | - | - | . | . | . | .
O=C(Nc1ccc(F)cc1)C(CCc1ccccc1)N1CCN(c2cccc(C(F)(F)F)n2)CC1 (configuration not stated) | - | - | . | . | . | .
COc1cccc(S(=O)(=O)Nc2ccc(C(=O)Nc3ccncc3)cc2)c1 | - | - | - | - | - | -
COCCN(Cc1ccccc1)C(=O)c1ccc(C(=O)c2ccccc2)cc1 | - | - | . | - | - | .
COc1ccc(NS(=O)(=O)c2cccc(NC(=O)CCC(=O)c3ccc(Cl)cc3)c2)cc1 | - | - | - | - | 75 | -
Cc1nn(-c2cccc(C(=O)O)c2)c(C)c1[N+](=O)[O-] | - | - | - | - | - | -
CNc1cc(-c2ccc(O)cc2C)ncn1 | - | - | . | - | - | .
O=C(NCC[C@H]1CC[C@@H](NC(=O)C2CCC2)[C@@H](CO)O1)c1cc(Cl)cc(Cl)c1 | - | - | . | . | . | .
COc1ccc(N(CC(=O)Nc2ccc3c(c2)OCO3)S(=O)(=O)c2ccccc2)cc1 | - | - | - | - | - | -
C=CCn1c(-c2ccc(S(=O)(=O)N3CCOCC3)cc2)csc1=Nc1ccccc1 | - | - | - | - | - | -
N#C/C(=C\c1ccc(OCc2ccc(C(=O)O)cc2)cc1)C(=O)N1CCOCC1 | - | - | 73 | - | - | 93
Cc1ccccc1C(=O)N1CCC[C@@H]1C(=O)N1CCC[C@H]1C(=O)NCc1ccncc1 | - | - | . | - | - | .
CC1C(=O)N(Cc2cn(Cc3ccco3)nn2)CCS(=O)(=O)N1Cc1ccc(-c2ccccc2Cl)cc1 (configuration not stated) | - | - | . | - | - | .
